Screens as filed in PubChem.
uPA surface inh = cell surface uPA generation inhibition; hit rate 0.31% among 330,000; Potency, µM (titrated, usually from 38.3 µM), for inactives: at the top dose activity change, negative = inhibition, usual class: inhibitors; cell surface uPA generation assay, qHTS; active means well fitted inhibition curve with a large enough effect; inconclusive means small, poorly fitted or top-dose-only effect; inactive means no such curve, though single readings can be large or run the other way; tested in mouse RAW 264.7 cells; further: potency means the concentration at half of the fitted maximal effect; on the % scale 0 is the no-effect control and ±100 the full control effect; nearly all actives have a fitted effect of over 55% in size
TSG101-PTAP inh = blocks PTAP/TSG101 interaction to inhibit HIV-1 budding; Fluorescence polarization, FITC-PTAP peptide / Tsg101 binding; Potency, µM (highest dose often 115 µM), inactives show at the highest dose activity change, negative = inhibition, hits mostly inhibitors; 340,000 tested, under 10 active; AID 493005; active means well fitted inhibition curve with a large enough effect in the main read-out, with a control signal flat, not every such curve was filed as active; inconclusive means small, poorly fitted or top-dose-only effect, or effect the other way, or a change in a side signal; inactive means no such curve, though single readings can be large or run the other way; further: potency means the concentration at half of the fitted maximal effect; % of control where 0% means no effect
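Compounds were pin-transferred onto Tsg101 binding domain (10 uM final) in HEPES pH 7.5 buffer, then FITC-PTAP peptide was added at 50 nM final. After 20 min at RT, polarization reported peptide displacement across a qHTS concentration series.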
VDR inh = inhibitors of human vitamin D receptor; hit rate 0.93% among 400,000; P11473; VDR-SRC2-3 peptide fluorescence polarization, 2 h; AID 504847; Potency, µM, inactives show max response, negative = inhibition, most hits filed as inhibitors; further: potency means the concentration at half of the fitted maximal effect; on the % scale 0 is the no-effect control and ±100 the full control effect
Target sequence (P11473 whole entry, looked up): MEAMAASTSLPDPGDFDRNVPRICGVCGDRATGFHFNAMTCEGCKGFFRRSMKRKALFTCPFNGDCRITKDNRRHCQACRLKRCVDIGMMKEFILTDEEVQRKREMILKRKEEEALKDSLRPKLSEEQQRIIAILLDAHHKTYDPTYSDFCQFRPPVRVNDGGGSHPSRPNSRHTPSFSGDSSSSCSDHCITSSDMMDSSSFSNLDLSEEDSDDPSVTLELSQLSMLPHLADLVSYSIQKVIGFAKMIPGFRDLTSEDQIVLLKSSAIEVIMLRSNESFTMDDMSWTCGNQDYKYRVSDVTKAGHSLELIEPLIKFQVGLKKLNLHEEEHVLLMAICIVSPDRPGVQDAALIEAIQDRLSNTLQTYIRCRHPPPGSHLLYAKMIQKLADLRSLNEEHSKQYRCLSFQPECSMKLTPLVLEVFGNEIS
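Compounds are added to VDR with labelled SRC2-3 coactivator peptide and held 2 h at room temperature. Inhibition of the VDR–peptide interaction is then read as a change in fluorescence polarization.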
TSHR antagonist = antagonists of human thyroid stimulating hormone receptor; hit rate 0.2% among 330,000; P16473; TSHR-expressing cells, TSH-stimulated cAMP HTRF, 2 h; hits give low values; AID 504810; activity change, negative = inhibition, % at 11.5 µM;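 active means activity change below a set negative limit, meaning inhibition stronger than a set level, cut at about -70% in these data; inconclusive means activity change between two set negative limits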; further: on the % scale 0 is the no-effect control and ±100 the full control effect
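Freshly harvested TSHR cells receive pin-tooled compound, then EC80 TSH at 4nM final. After 2 hours at 37 deg C, antibody in lysis buffer and cAMP-d2 are added; 30 minutes at ambient temperature precede the HTRF read.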
PLK1 PBD block = blocks phosphopeptide binding to human PLK1 polo-box domain. P53350. Plk1 PBD binding of FITC phosphopeptide, fluorescence polarization. Potency, µM, for the others: max response, negative = inhibition, usual class: inhibitors. hit rate 2.8% among 360,000; further: potency means the concentration at half of the fitted maximal effect; series mostly up to about 57 µM; on the % scale 0 is the no-effect control and ±100 the full control effect; nearly all actives have a fitted effect of over 65% in size
TbPYK inh = confirmation of Trypanosoma brucei pyruvate kinase inhibitors. shares compounds with PLK1 PBD block. recombinant TbPYK, Kinase-Glo ATP luminescence. Potency, µM (highest dose often 76.9 µM), without a hit: at the highest dose activity change, negative = inhibition, hits mostly inhibitors. hit rate 67% among 890. AID 720569; further: potency means the concentration at half of the fitted maximal effect; on the % scale 0 is the no-effect control and ±100 the full control effect; nearly all actives have a fitted effect of over 70% in size
TbPYK orthogonal = orthogonal confirmation of Trypanosoma brucei pyruvate kinase inhibitors; Potency, µM (titrated, usually from 76.9 µM), inactives show top-dose activity change, negative = inhibition, actives largely listed as inhibitors; AID 720584; shares compounds with PLK1 PBD block; hit rate 62% among 890; recombinant TbPYK, ADP-Glo luminescence, 60 min; further: potency means the concentration at half of the fitted maximal effect; on the % scale 0 is the no-effect control and ±100 the full control effect; nearly all actives have a fitted effect of over 75% in size
* marks the source's active call; other numbers are inactive results; ? = inconclusive; · = no result shown. Hits are enriched below; roughly 3.1% of the tested compounds scored in any of these assays. Unless noted, the call rests on the fitted dose curve; in most records, active means well fitted curve in the direction sought with a large enough effect; inconclusive means small, poorly fitted or top-dose-only effect, or another doubt; inactive means no such curve, though single readings can be large; an effect the other way counts as inactive or inconclusive.

SMILES	uPA surface inh	TSG101-PTAP inh	VDR inh	TSHR antagonist	PLK1 PBD block	TbPYK inh	TbPYK orthogonal
Cc1cc(N2CCC(C(=O)N(CC(C)C)CC(C)C)CC2)n2nc(C)c(-c3ccc(Cl)cc3)c2n1	·	·	-15%	·	·	·	·
COc1ccc2cc3cc(C(=O)N4CC(C)CC(C)C4)oc3nc2c1 (centres undefined)	-1%	-4%	4%	-5	0%	·	·
COc1ccc(N(CC(=O)NC2CCCC2)C(=O)Cn2nnc(-c3ccc(OC)c(OC)c3)n2)cc1	1%	-6%	-12%	-8	-6%	·	·
O=C1CC(Sc2nnnn2-c2ccccc2)C(=O)N1c1cccc(Cl)c1 (centres undefined)	-10%	-1%	-5%	17	?	28µM*	32µM*
O=C1S/C(=C/c2ccc(N3CCOCC3)o2)C(=O)N1Cc1c(F)cccc1Cl	-2%	?	79µM*	-17	43%	?	40µM*
Cc1ccccc1CC1(CO)CCCN(C(=O)c2ccc(F)cc2)C1 (centres undefined)	0%	-9%	22%	-7	3%	·	·
N#Cc1ccccc1NC(=O)CSc1ncn[nH]1	·	·	-7%	·	·	·	·
COc1cc(/C=C/c2sc3ccccc3[n+]2CCCS(=O)(=O)[O-])ccc1O	-4%	?	-16%	-29	37%	16µM*	3%
CCCCC(=O)Nc1cc(-c2cn3cccnc3n2)ccc1C	·	·	-4%	·	·	·	·
COC(=O)CCC(=O)OC1(C)C(=O)C=C2C=C(C3CC3)N(CCCCO)C=C2C1=O (centres undefined)	6%	-12%	-12%	-1	-19%	·	·
COc1cc(C(=S)N2CCCCC2)ccc1O	14%	-3%	-13%	2	?	·	·
Clc1nssc1=Nc1nncs1	-5%	-3%	5.6µM*	-23	2.4µM*	2µM*	5µM*
CCN1/C(=C/C(C)=C/c2sc3ccccc3[n+]2CC)Sc2ccccc21	-14%	?	-27%	-17	14%	?	-10%
O=C(O)CCCn1c(=S)[nH]c2c(sc3ccc([N+](=O)[O-])cc32)c1=O	23%	-1%	15%	-11	-15%	7.9µM*	4.5µM*
CC1(C)N=C(N)NC(=NCCCOc2ccc([N+](=O)[O-])cc2)N1	·	·	·	·	-13%	·	·
CCn1c(C)cc(C(=O)COC(=O)c2ccccc2[N+](=O)[O-])c1C	-10%	0%	-16%	6	3%	?	3%
COCC(=O)N1CCC[C@@]2(CCN(c3ccccn3)C2)C1	·	·	1%	·	·	·	·
CCOC(=O)N1CC=C2C(C#N)=C(N)C(C#N)(C#N)[C@H](c3cccs3)C2C1 (some centres undefined)	-7%	-2%	-9%	-12	-14%	·	·
O=S(=O)(c1ccccc1)c1nnn2c1nc(N1CCN(c3ccccc3)CC1)c1cc(Cl)ccc12	·	·	2%	·	·	·	·
Cc1ccc(S(=O)(=O)n2c([N+](=O)[O-])cnc2C)c(C)c1C	0%	-4%	45µM*	12	21µM*	4%	-4%
COc1ccc(C(=O)NCCn2cc(SCC(=O)Nc3ccc4c(c3)OCCO4)c3ccccc32)cc1OC	·	·	9%	·	·	·	·
COc1cccc(C2CC(=O)NC(SC)=C2C#N)c1 (centres undefined)	-2%	0%	-11%	-6	-4%	·	·
COc1cccc(C(=O)CSc2nnc(CNS(C)(=O)=O)n2-c2ccc(C)cc2)c1	-1%	-1%	?	-9	-19%	?	28µM*
CCN1/C(=C\C=C(C(C)=O)C(C)=O)Sc2ccccc21	-1%	?	3%	-15	107%	·	·
COc1ccc(CCNC(=O)CCCn2c(=O)c3ccccc3n(Cc3ccccc3C#N)c2=O)cc1OC	·	·	6%	·	·	·	·
SMILES	uPA surface inh	TSG101-PTAP inh	VDR inh	TSHR antagonist	PLK1 PBD block	TbPYK inh	TbPYK orthogonal
CCOC(=O)c1ccc(N2CSC3=C(C#N)C(c4cccs4)CC(=O)N3C2)cc1 (centres undefined)	-22%	0%	89µM*	-1	-22%	?	?
N#Cc1c(NC(NC(=O)c2ccco2)C(=O)c2ccccc2)sc2c1CCCC2 (centres undefined)	-6%	-8%	-28%	12	-20%	?	3.5µM*
Cc1cc(NS(=O)(=O)c2ccc(NC(=O)COc3ccccc3Br)cc2)no1	·	·	-3%	·	·	·	·
CCOC(=O)C1=C(N)N(c2ccccc2)C(=O)C1	4%	-1%	25µM*	-3	3µM*	-2%	-2%
COc1ccc(CNC(=O)C(C)n2c(=O)cc(C)c3c(C)nn(-c4ccccc4)c32)cc1 (centres undefined)	·	·	-1%	·	·	·	·
Cc1ccccc1NC(=O)c1sc2nc(N3CCOCC3)c3c(c2c1N)CCCC3	2%	9%	7%	-4	?	?	4µM*
CCOc1ccc(S(=O)(=O)N/N=C2/CCCC(=O)C2)cc1	1%	-4%	23%	2	-12%	·	·
COc1ccc(Cl)cc1NC(=O)c1cc(S(=O)(=O)N2CCC(C)CC2)cn1C	·	·	-5%	·	·	·	·
O=[N+]([O-])c1ccccc1S(=O)(=O)NC1CCCCCCC1	1%	-6%	12%	-5	-8%	·	·
O=C(O)c1ccc(CSc2nnc(-c3cccnc3)n2-c2ccc(Br)cc2)cc1	-3%	-16%	17%	-18	-14%	2.5µM*	3.5µM*
Cn1c(=O)c2c(n3c4ccccc4nc13)NC(=O)CC2c1cccc(F)c1 (centres undefined)	·	·	16%	·	·	·	·
O=C1C=CC(=O)N1c1ccc2c(c1)C(NC(=O)C(F)(F)F)c1ccccc1-2 (centres undefined)	?	-2%	45µM*	·	6.7µM*	7.9µM*	10µM*
Cc1ccc(C)c(N2CCN(C(=O)C3CCN(c4nc5ccc(C)cc5[nH]4)CC3)CC2)c1	·	·	1%	·	·	·	·
CN(C)c1ccc(C(=S)N2CCOCC2)cc1	3%	-2%	-9%	5	-4%	·	·
Cc1cc(C)nc(Sc2nc(Cl)nc(N(c3ccccc3)c3ccccc3)n2)n1	-5%	-7%	22µM*	50	13µM*	?	35µM*
Cc1ccc(C(=O)O/N=C(\N)c2ccccn2)c(Cl)c1	?	-2%	-9%	-5	3%	16µM*	13%
Cc1nc2[nH]c(=S)[nH]c2c(=O)[nH]1	1%	2%	-3%	·	-1%	·	·
Fc1ccc(C[n+]2csc3ccccc32)cc1	-3%	0%	40µM*	0	12µM*	7.9µM*	13µM*
COC(=O)[C@@]12C[C@@H](CC(=O)NCCc3ccccc3OC)C(=O)N(Cc3ccco3)C1=CCC(C)(C)C2	·	·	·	·	-17%	·	·
C[C@H](NC(=O)C1CC(=O)N(c2ccc3c(c2)OCCO3)C1)C(=O)NC1CCCC1 (some centres undefined)	0%	-1%	4%	7	5%	·	·
